Hits are enriched below; roughly 3.3% of the tested compounds scored in any of these assays.
Sm TGR inh – S. mansoni TGR enzyme inhibition; Potency, µM (series often up to 114 µM), most hits filed as inhibitors; AID 485364; 360,000 tested, 3% active; purified TGR, DTNB reduction, TNB absorbance 405 nm; also: nearly all actives have a fitted effect of over 60% in size
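Kinetic colorimetric format: TGR-catalysed, NADPH-driven DTNB reduction monitored via TNB absorbance. Enzyme dispensed at 20 nM; compound exposure 15 min at room temperature before reaction start.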
LmPK inh – blocks Leishmania mexicana pyruvate kinase activity; Q27686; purified LmPK, Kinase-Glo ATP luminescence, 1 h; Potency, µM (highest dose often 57.5 µM), usual class: inhibitors; 290,000 tested, 0.37% active; AID 1721
Target sequence (Q27686 whole entry, looked up): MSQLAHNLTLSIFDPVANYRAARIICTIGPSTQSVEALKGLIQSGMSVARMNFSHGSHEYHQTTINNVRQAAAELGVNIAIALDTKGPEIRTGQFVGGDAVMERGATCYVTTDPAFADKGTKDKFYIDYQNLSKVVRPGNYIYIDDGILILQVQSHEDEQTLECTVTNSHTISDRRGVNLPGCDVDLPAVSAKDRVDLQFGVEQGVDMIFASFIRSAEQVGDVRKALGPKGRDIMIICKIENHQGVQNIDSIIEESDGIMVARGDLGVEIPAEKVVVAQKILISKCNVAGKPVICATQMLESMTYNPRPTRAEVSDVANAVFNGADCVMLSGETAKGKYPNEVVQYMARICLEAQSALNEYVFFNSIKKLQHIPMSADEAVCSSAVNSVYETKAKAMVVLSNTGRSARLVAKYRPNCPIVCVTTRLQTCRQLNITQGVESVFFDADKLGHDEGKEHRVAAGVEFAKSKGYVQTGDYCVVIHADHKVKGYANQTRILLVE
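Screened at intermediate enzyme activity to detect both inhibitors and activators: LmPK at 0.1 nM, with a 0.5 nM enzyme column as activation reference. PEP 0.5 mM, ADP 0.1 mM; ATP detected by luminescence after 1 h.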
Giardia FBPA inh – Giardia lamblia aldolase inhibition; A8B2U2; Potency, µM (highest dose often 59.6 µM), hits mostly inhibitors; 290,000 tested, 0.71% active; AID 2451; purified Giardia FBPA; also: nearly all actives have a fitted effect of over 55% in size
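Giardia FBPA (40 nM reagent) was preincubated 10 min at RT with compound (up to 57.5 uM final), then substrate plus GAPDH/TPI/NAD/arsenate coupling system with diaphorase/resazurin was added; resorufin fluorescence (525/598 nm) was read after 20 min.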
RE007 growth inh – less growth of the S. pombe RE007 Vpr strain; S. pombe RE007 Vpr strain, BacTiter-Glo ATP luminescence, 24 h; Potency, µM (titrated, usually from 92.2 µM), most hits filed as inhibitors; 360,000 tested, 0.21% active; AID 651644; active = well fitted falling curve with a large enough effect; inconclusive = small, poorly fitted or top-dose-only effect; inactive = no such curve, though single readings can be large or run the other way; also: nearly all actives have a fitted effect of over 50% in size
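Fission yeast RE007 carrying one integrated HIV-1 vpr copy, seeded at OD 0.01 in PMG+AL medium with 23 nL pinned compound. Grown 24 h at 30 degrees; viability read by BacTiter-Glo luminescence after 5 min.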
TbPYK inhibitor – T. brucei pyruvate kinase inhibition. TbPYK enzyme, Kinase-Glo Plus ATP luminescence, 45 min. Potency, µM (highest dose often 76.8 µM), hits mostly inhibitors. 410,000 tested, 0.12% active; also: nearly all actives have a fitted effect of over 50% in size
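Enzyme and substrate buffer are dispensed first and compound is pin-transferred. ADP at 130 uM final then starts the reaction, which runs 45 min at room temperature. Detection reagent is added for 10 min before luminescence is imaged.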
A number is an active result; n = inactive; u = inconclusive; x = no result shown; [ ] = dose if it differs, or a comment. Unless noted, calls follow the shape of the dose curve; as a rule, active = well fitted curve in the direction sought with a large enough effect; inconclusive = small, poorly fitted or top-dose-only effect, or another doubt; inactive = no such curve, though single readings can be large; an effect the other way counts as inactive or inconclusive.

SMILES	Sm TGR inh	LmPK inh	Giardia FBPA inh	RE007 growth inh	TbPYK inhibitor
CCC(C)Sc1ccc(-c2nc3ccc(C)cn3c2NCc2ccccc2)cc1 (stereo unspecified)	x	x	x	n	n
C[C@]12c3[nH]c4cc(-c5ccco5)ccc4c3CCN1C(=O)[C@@H](CC(=O)NCCCn1ccnc1)C[C@@H]2C(=O)N1CCCCC1	x	x	x	n	n
COC(=O)C1=C(C(=O)OC)C2OC1c1cc3ccccc3cc12	x	x	x	35µM	28µM
COc1cccc(-n2nnnc2S(C)(=O)=O)c1	2.82µM	n	n	n	n
O=C(NC(=S)Nc1cnc2ccccc2c1)c1ccccc1	u	n	u	n	n
O=C(CCSc1ccccc1)NCCSCc1ccco1	n	n	n	n	n
COC(=O)c1sc(N)c(C(=O)OC)c1COC(=O)c1c(C)noc1C	n	n	n	n	n
COc1ccc(OC)c(N2C(=O)NC(=O)/C(=C\c3ccc([N+](=O)[O-])s3)C2=O)c1	11µM	n	u	u	u
Cc1csc(NC(=O)C2CC(=O)N(Cc3ccco3)C2)n1 (stereo unspecified)	44.7µM	n	n	n	n
CCOC(=O)CSC1=NC(=O)CS1	31.6µM	n	n	n	n
CCSc1nnc(NC(=O)c2nc(S(=O)(=O)Cc3ccc(F)cc3)ncc2Cl)s1	35.5µM	n	x	n	n
COc1cc2ccc(=O)oc2c(OC)c1OC	x	x	n	x	x
COC(=O)[C@@H]1[C@@H](C(=O)OC)C2(c3ccccc3-c3ccccc32)N(c2ccc(Cl)cc2)N1C#N	2.8µM	n	n	n	n
COc1cc(N2C(=O)C=CC2=O)ccc1N1C(=O)C=CC1=O	x	x	x	n	4.5µM
CC(=O)N(/N=C/c1ccc([N+](=O)[O-])o1)c1nc2ccccc2c(=O)n1-c1ccccc1	39.8µM	n	n	n	n
Oc1cccc(C(Nc2nccs2)c2ccc3cccnc3c2O)c1 (stereo unspecified)	18µM	n	u	n	n
O=C(CCS(=O)(=O)c1nc(-c2ccc3c(c2)OCO3)cc(C(F)(F)F)n1)Nc1ccc(F)cc1F	n	x	x	x	n
Fc1ccc(C[n+]2csc3ccccc32)cc1	n	n	n	n	u
COC(=O)/C(=C/c1cn(C(C)=O)c2ccccc12)[N+](=O)[O-]	3.5µM	n	n	n	n
O=C1OCC2OC(O)C(O)C(O)C2OC(=O)c2cc(O)c(O)c(O)c2-c2c(O)c(O)c3oc(=O)c4c(c(O)c(O)c5oc(=O)c2c3c54)-c2c1cc(O)c(O)c2O (stereo unspecified)	16µM	n	4µM	x	x
COc1ccc(C2NC3=C(CCC3)C3(C#N)C4(N=C(N)C23C#N)OCCO4)cc1 (stereo unspecified)	n	n	n	n	n
CC(=O)N1CCN(c2ccc(NC(=O)c3cccc([N+](=O)[O-])c3)cc2)CC1	n	n	n	n	n
COC(=O)CSc1ncnc2c1sc1nc(-c3ccco3)c3c(c12)CC(C)(C)OC3	3.98µM	n	n	x	x
CC(C)(C)c1ccc(C(=O)N2CCC2(C)C(=O)Nc2ccc3nc[nH]c3c2)cc1 (stereo unspecified)	x	x	x	n	n
O=C(N/N=C/c1ccc2c(c1)OCO2)c1ccccn1	n	11µM	n	n	n
SMILES	Sm TGR inh	LmPK inh	Giardia FBPA inh	RE007 growth inh	TbPYK inhibitor
Cc1ccc(S(=O)(=O)c2ccc([N+](=O)[O-])o2)cc1	x	x	x	7.9µM	n
COc1ccc(C(C2C(=O)CC(C)(C)CC2=O)C2C(=O)CC(C)(C)CC2=O)cc1COCC(F)(F)F	40µM	n	n	n	n
COc1ccc(NC(=O)CSc2nc(C3CC3)nc3ccccc23)cc1	n	n	x	n	n
Clc1ccc(-c2nc3nc4ccccc4nc3n2Cc2ccco2)cc1	20µM	n	n	n	n
CCOC(=O)C(C(=O)OCC)C(c1ccccc1)N1CCN(c2ccccc2)CC1 (stereo unspecified)	x	x	x	n	n
C/C=C\C=C/C(=O)Nc1cccc(C2=NOC3(C2)C[C@H](C(N)=O)N(C(=O)Cc2ccc([N+](=O)[O-])cc2)C3)c1 (stereo partly specified)	1.12µM	n	n	n	u
COc1ccc(C(C[N+](=O)[O-])c2c(C)[nH]n(-c3ccccc3)c2=O)cc1 (stereo unspecified)	18µM	n	u	11µM	n
Cc1ccccc1N/N=C/c1sc(=O)n(Cc2cccc(C(=O)O)c2)c1Cl	10µM	n	n	n	n
O=C(O)c1cccc(NC(=S)NC(=O)c2ccncc2)c1	32µM	n	n	n	n
Cc1cc(C)cc(OCCSc2nc3ccc(NC(=O)c4cccs4)cc3s2)c1	n	x	x	x	n
COc1cccc(-c2nc(CS(=O)CC(=O)O)c(C)o2)c1 (stereo unspecified)	u	n	n	n	n
CC(=O)Oc1ccc(CN2C(=O)C(CCc3ccccc3)ON=C2c2cnccn2)cc1 (stereo unspecified)	x	x	x	n[18.4 µM]	n
O=C(O)CN1C(=O)/C(=C\C(Br)=C\c2ccccc2)SC1=S	20µM	n	u	n	n
O=C(CCS(=O)(=O)Cc1ccccc1)N1CCN(c2ccc([N+](=O)[O-])cc2)CC1	25µM	n	n	n	n
Fc1ccccc1C1CC(c2ccco2)=Nc2ccccc2S1 (stereo unspecified)	8.9µM	n	u	25µM	n
COc1ccc(OC)c(NC(=O)CSc2nc3ccccc3cc2Cc2ccccc2)c1	n	n	n	n	n
Cc1ccc(S(=O)c2ccc([N+](=O)[O-])c3nonc23)cc1 (stereo unspecified)	x	x	x	u	6.31µM
Cc1ccc(C(=O)Nc2nnc(CC(=O)N/N=C/c3ccncc3)s2)cc1	n	n	n	n	n
